# High-throughput results deposited in PubChem BioAssay by several laboratories.
# tim23-1 inh – growth inhibitors of tim23-1 mutant yeast; actives 1.3% (n = 330,000); AID 463212; S. cerevisiae tim23-1 growth, BacTiter-Glo luminescence, 24 h; inhibition, % at 20 µM;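 active means growth inhibition of the mutant yeast at or above 50%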;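 further: temperature-sensitive mutant grown at 25 °C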
# ATG4B inh – ATG4B (human) cysteine protease inhibition; inhibition, % at 8.33 µM; Q9Y4P1; actives 0.51% (n = 340,000); ATG4B cleavage of LC3-PLA2, NBD-HPC fluorescence, 1 h; AID 504462; in the data active means inhibition above about 40%
# Target sequence (Q9Y4P1 whole entry, looked up): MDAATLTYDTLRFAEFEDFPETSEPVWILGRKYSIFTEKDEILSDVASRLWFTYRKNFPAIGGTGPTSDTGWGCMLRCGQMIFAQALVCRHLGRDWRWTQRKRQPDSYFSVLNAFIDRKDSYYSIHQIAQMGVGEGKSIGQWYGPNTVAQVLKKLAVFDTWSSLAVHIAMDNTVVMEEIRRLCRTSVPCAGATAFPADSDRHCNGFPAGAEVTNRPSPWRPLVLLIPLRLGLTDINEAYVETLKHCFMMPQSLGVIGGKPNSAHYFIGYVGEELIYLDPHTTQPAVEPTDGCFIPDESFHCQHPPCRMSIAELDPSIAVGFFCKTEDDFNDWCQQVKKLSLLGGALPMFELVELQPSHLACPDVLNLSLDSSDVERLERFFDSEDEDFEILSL
# TIM10 inh – TIM10 yeast growth inhibition; S. cerevisiae TIM10 strain growth, BacTiter-Glo luminescence, 24 h; inhibition, % at 10 µM; actives 1.4% (n = 330,000); AID 463195;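 active means inhibition of 40% or more at the single tested concentration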;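 further: wild-type TIM10 isogenic control strain grown at permissive 25 °C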
# PfHsp90 yeast 2 – reduces growth (ATP signal) of yeast expressing P. falciparum Hsp90; S. cerevisiae expressing PfHsp90, BacTiter-Glo ATP, 48 h; yeast lacking PDR1 and PDR3 efflux regulators; inhibition, % at 9.4 µM; actives 0.32% (n = 310,000);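 active means every replicate shows inhibition above about 80%, whatever the replicate mean, limit read from the data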
# tim10-1 inh – tim10-1 yeast growth inhibition | S. cerevisiae tim10-1 ts strain growth, BacTiter-Glo, 24 h | inhibition, % at 20 µM | actives 2.2% (n = 330,000) | AID 463190;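 active means inhibition of at least 40%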;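 further: mutant grown at 25 °C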
# SKKanGAS inh – SKKanGAS growth inhibition; inhibition, % at 7.5 µM; actives 1.3% (n = 300,000); S. pyogenes SKKanGAS, kanamycin growth, BacTiter-Glo, 6 h;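 active means mean replicate score, as percent of positive control median, at least 50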;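 further: strain carries kanamycin resistance gene driven by streptokinase promoter and grows in 40 µg/ml kanamycin; loss of luminescence reflects streptokinase promoter inhibition or plain growth inhibition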
# tim23-1 conf – confirmation of tim23-1 mutant yeast growth inhibitors; shares compounds with tim23-1 inh; inhibition, % at 20 µM; S. cerevisiae tim23-1 growth, BacTiter-Glo luminescence, 24 h; actives 83% (n = 4,400);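 active means inhibition above about 39% in either of two replicate wells at 20 µM, limit read from the data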;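 further: temperature-sensitive tim23-1 mutant grown at 25 °C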
# Hits are given with their value; n = inactive; u = inconclusive; x = not tested or not shown. A selection: hits, their analogues and other compounds. The true share with any hit is near 4.7%.
SMILES,tim23-1 inh,ATG4B inh,TIM10 inh,PfHsp90 yeast 2,tim10-1 inh,SKKanGAS inh,tim23-1 conf
O=c1c2ccc(Cl)cc2nc(-c2cccc(C(F)(F)F)c2)n1O,56,n,n,n,n,97,48
CCc1cccc(CC)c1NC(=S)NCCc1ccc(O)c(O)c1,n,n,n,n,n,n,x
COc1cccc(COc2ccc3c(C)c(Cc4ccccc4)c(=O)oc3c2)c1,n,n,n,n,n,n,x
O=C(Nc1cccc(C(F)(F)F)c1)c1cccnc1NCCO,n,n,n,n,n,n,x
ClC(Cl)(Cl)c1nc2ccccc2n2nncc12,54,n,n,n,n,n,n
CCOCCOC(=O)Cn1cnc2scc(-c3ccc(C)cc3)c2c1=O,n,n,n,n,n,n,x
CCN1C(=O)c2cccc3c(S(=O)(=O)N(C(=O)c4ccncc4)c4ccc(OC)cc4)ccc1c23,52,n,n,n,n,n,n
N#CCSc1nnc(-c2ccc(S(=O)(=O)N3CCOCC3)cc2)n1CC1CCCO1 (stereo unspecified),n,n,n,n,n,n,x
Cc1ccc(-c2nn(-c3ccccc3)cc2C=C2C(=O)CC(C)(C)CC2=O)cc1,66,n,n,n,n,n,51
CC(C)C[C@@H](CO)N1CCN(CCc2ccccc2)CCC1=O,n,n,n,n,n,n,x
Cc1cccc(-n2c(SCC(N)=O)nc3c(c2=O)C2(CCCC2)Cc2ccccc2-3)c1,54.2,n,n,n,n,n,46.7
Cc1ccc(Nc2nc(-c3sc(N)nc3C)cs2)cc1,65,n,n,n,n,n,63
Cc1ccc(S(=O)(=O)N2CCCCC2)cc1NC(=O)CCc1nc2ccccc2c(=O)[nH]1,n,n,n,n,n,n,x
C(=N\Nc1nc2ccccc2s1)/c1cccs1,59,n,n,n,n,n,n
O=C(NCc1cccs1)Nc1cccc(Cl)c1,n,n,n,n,n,n,x
CCCCNc1ccc2oc(-c3ccc(OC)cc3)c(-c3ccc(OC)c(F)c3)c2c1,n,n,n,n,n,x,x
CNS(=O)(=O)c1cccc(C(=O)Nc2cccc(Cl)c2)c1,n,n,n,n,n,n,x
CCc1nnc(N2C(=O)c3ccc(Oc4ccc([N+](=O)[O-])cc4)cc3C2=O)s1,64,n,n,n,n,n,n
O=C1NC(=S)SC1=C1CCCCCC1,50,n,n,n,n,n,69
COc1cccc(NC(=O)N2CCCc3ccccc32)c1,n,n,n,n,n,n,x
Cc1cccc(C2=NN(c3ccc(Br)cc3)[C@@H](C(=O)N3CCOC3=O)[C@@H]2C)c1,51,n,n,n,n,x,n
CCCNC(=O)c1ccc(SCC(=O)N(CC)CC)c([N+](=O)[O-])c1,n,n,n,n,n,n,x
CCOCCCNCc1cn(-c2ccc(F)cc2F)nc1-c1ccccc1C,n,n,n,n,n,n,x
C=C(C)C1CC=C(C)/C(=N/Nc2ccccc2[N+](=O)[O-])C1 (stereo unspecified),n,n,n,n,n,n,x
CSc1cccc(CN2CCC(n3nccc3NC(=O)C3CC3)CC2)c1,50,n,n,n,n,n,n
SMILES,tim23-1 inh,ATG4B inh,TIM10 inh,PfHsp90 yeast 2,tim10-1 inh,SKKanGAS inh,tim23-1 conf
CC1(C)CC(=O)C=C(c2ccc(I)cc2)C1,51,n,n,n,n,x,41
CN(C)S(=O)(=O)c1cccc(NC(=S)N/N=C/c2cc(Br)ccc2O)c1,58,n,n,n,n,107,48
O=S(=O)(c1ccc(Br)s1)N1CCN(c2ccccn2)CC1,57,n,n,n,n,n,n
CCn1c(=O)n(CC(=O)N(C)Cc2ccccc2)c(=O)c2ccccc21,n,n,n,n,n,n,x
COc1ccc(F)cc1S(=O)(=O)n1nc(C)cc1C,95,n,n,n,n,n,n
CC(C)NC(=O)C1CCN(C2CCN(Cc3nc(C(C)C)cs3)CC2)CC1,n,n,n,n,n,n,x
CCn1cc(Br)c(C(=O)Nc2cccc(Cl)c2)n1,59,n,n,n,n,n,52
CCOC(=O)C1C(=O)CC(C)(O)C(C(=O)OCC)C1c1ccc(Br)o1 (stereo unspecified),n,n,n,x,n,n,x
CC(C)(C)NC(=O)CN(c1cccc([N+](=O)[O-])c1)S(=O)(=O)c1ccccc1,n,n,n,n,n,n,x
CCn1ccc(C(=O)Nc2cccc(Cl)c2)n1,n,n,n,n,n,n,x
NC(=O)c1cc([N+](=O)[O-])ccc1NCc1ccc(F)cc1,n,n,n,n,n,x,x
Cn1c(Cc2ccccc2)nnc1SCC(=O)c1ccc(Br)s1,n,n,n,n,n,n,x
FC(F)(F)c1cccc(NC(=S)NCc2ccccn2)c1,n,n,n,n,n,n,x
Cn1nnnc1Sc1ncnc2scc(-c3ccc(Br)cc3)c12,67.6,n,n,x,n,x,59.4
Cc1cccc(C(=O)N[C@H](C(=O)OCC(=O)NC2CCS(=O)(=O)C2)C(C)C)c1 (stereo partly specified),n,n,n,n,n,n,x
CCCCN(CC)c1nc(N)c2c(N)nc(OCC)cc2c1C#N,56.0,n,n,n,n,n,43.9
COc1cccc(C(=O)OCC(=O)NC(=O)NC2CCCC2)c1O,n,n,n,n,n,n,x
N#Cc1ccc(-c2nc3cc(Cl)ccc3c(=O)n2O)cc1,50,n,n,n,n,n,56
CC1CCCN(CC(=O)Nc2cccc([N+](=O)[O-])c2)C1 (stereo unspecified),n,n,n,n,n,n,x
NS(=O)(=O)c1ccc(N2N=C(c3ccccc3)CC2c2cccc(Br)c2)cc1 (stereo unspecified),52,n,n,n,n,x,n
CC12CN3CC(C)(CN(C1)C3c1ccc(Br)cc1O)C2 (stereo unspecified),51,n,n,n,n,n,45
COc1ccc(N2CCN(c3nc4cc(C)ccc4cc3C=O)CC2)cc1,52,n,n,n,n,n,45
COC(=O)c1ccc(-n2c(C)cc(C(=O)CCl)c2C)cc1,52.4,n,n,n,n,n,n
COc1ccc(C(=O)CC(Nc2ccc([N+](=O)[O-])cc2)c2ccc(OC)cc2)cc1 (stereo unspecified),n,n,n,n,n,n,x
O=C(/C=C/c1cccs1)NCc1cccs1,n,n,n,x,n,n,x
Cc1nc2scc(C)n2c(=O)c1S(=O)(=O)Nc1ccc(N2CCOCC2)cc1,71,n,n,n,n,n,47
CCc1ccc(C2NC(=O)c3ccccc3O2)cc1 (stereo unspecified),52,n,n,n,n,u,n
C#CCOCCOCCOCCNc1nc(N2CCN(C(=O)CCCCCCCCCCNC(=O)[C@H](CO)n3cc(CCCCCN)nn3)CC2)nc(N2CCN(C(=O)CCCCCCCCCCNC(=O)[C@H](CCCN=C(N)N)n3cc(C[C@@H](C)CC)nn3)CC2)n1,52,x,n,x,n,x,49
COC(=O)[C@H](Cc1ccccc1)N1C/C=C\COc2c(Cl)cc(Cl)cc2S1(=O)=O,52.2,n,n,n,n,x,n
